# Data published in PubChem BioAssay (NCI).
# Compounds without any hit were thinned out: in the full panel of roughly 83,000, 20% have a hit.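 Assay: single dose, 48 h. Readout: percent growth (0 = no net growth; negative = cell death). Active: <10.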 Values without a mark were called inactive. Activity calls are given as the source filed them.
# Assays:
# Experiment in all cases: NCI-60 one-dose screen, 48 h (100 = growth as untreated, 0 = no growth, -100 = all killed)
# Settings in all cases: 10 µM unless noted
# [1] = test system: SK-MEL-2 melanoma
# [2] = test system: EKVX NSCLC
# [3] = test system: SN12C renal
# [4] = test system: UO-31 renal
# [5] = test system: TK-10 renal
# [6] = test system: ACHN renal
# [7] = test system: CAKI-1 renal
# [8] = test system: A498 renal
# [9] = test system: CCRF-CEM leukemia
# [10] = test system: MOLT-4 leukemia
Compound,growth [1],growth [2],growth [3],growth [4],growth [5],growth [6],growth [7],growth [8],growth [9],growth [10]
CCSC(SCC)c1ccc(Cl)cc1,116%,106%,99.7%,92.5%,116%,107%,82.9%,93.4%,108%,110%
O=C(O)CCN1C(=O)/C(=C/C(Cl)=C/c2ccccc2)SC1=S,43.7%,39.1%,11.9%,35.8%,49.7%,-65.3% (active),23.8%,43.5%,1.73% (active),10.6%
O=C(CN1CCCCC1)Nc1nc(-c2cc3ccccc3oc2=O)cs1,112%,96.1%,96.1%,82.9%,138%,100%,95.9%,97.3%,102%,98.9%
COC12C=C/C(=C(/C(=O)OCc3ccncc3)C(=O)CCCCCCCCC3(OC)C=C/C(=C(/C(=O)OCc4ccncc4)C(=O)CCCCCCCC1)O3)O2,-1.63% (active),-22.1% (active),-30.6% (active),-70.9% (active),-45% (active),-64% (active),-48.6% (active),-87.6% (active),-14.8% (active),-1.82% (active)
COC12C=C/C(=C(/C(=O)OCc3ccncn3)C(=O)CCCCCCCCC3(OC)C=C/C(=C(/C(=O)OCc4ccncn4)C(=O)CCCCCCCC1)O3)O2,11.6%,-15.5% (active),-10.7% (active),-50.7% (active),9.83% (active),-74.8% (active),-28.4% (active),-86.3% (active),-15.2% (active),-7.71% (active)
N=C(N)c1ccc(-c2ccc(-c3ccc(Cl)cc3Cl)s2)cc1,104%,63.5%,16%,21.8%,110%,-28% (active),-67.3% (active),86.3%,-3.15% (active),-24.3% (active)
Nc1ncnc2c1c(-c1cccc(Cl)c1)nn2CC(=O)N1CCOCC1,106%,104%,100%,80.7%,97%,95.6%,91.8%,118%,102%,110%
COc1ccc(/C=C/C(=O)c2cccc(OCCCCOc3cccc(C(=O)/C=C/c4ccc(OC)c(OC)c4)c3)c2)cc1OC,81.2%,55%,79.9%,62%,114%,77.8%,74.2%,79.9%,62.7%,62.8%
C[C@@H](CO)[C@@H]1CCC=C2CC[C@]3(C)[C@H](CC[C@@H]4[C@@]5(C)CCCNC(C)(C)[C@@H]5CC[C@]43C)[C@H]21,52.1%,94.5%,67.3%,79.7%,82%,87.2%,47%,76.6%,26.2%,10.3%
COc1ccc(C(=O)Nc2cccc(-c3cc(=O)c4c(OC)c(OC)c(OC)cc4o3)c2)cc1,61.3%,77.3%,50%,26.5%,76.7%,47%,57.4%,69.3%,27.5%,23.3%
Cc1nc2sc(C(=O)Nc3cccc(Br)c3)c(N)c2cc1C(O)c1ccccc1 (stereo not given),47.2%,48.5%,22.4%,48.4%,58%,33.2%,46.4%,5.68% (active),15.7%,17.1%
COc1ccc(C/C(C)=C(/c2ccc(OCCN(C)C)cc2)c2ccc(OC(=O)NCc3ccccc3)cc2)cc1,90.5%,72.2%,74.2%,46.4%,78.5%,90.9%,67.1%,85.7%,47.2%,37.3%
CCOC(=O)c1cc(C(=O)c2cc(OC)c(OC)c(OC)c2)n2ncccc12,57.7%,37.6%,53.6%,39.8%,54%,51.6%,38.1%,-5.24% (active),11%,18.5%
COc1ccc(C(=O)C/C(=C\c2ccc(Cl)cc2)C(=O)NCc2ccccc2)cc1,79.6%,95.6%,91.3%,76%,72.7%,92.7%,87.4%,88%,73.5%,72.9%
CNC(=O)c1ccccc1Oc1nc(Nc2cc(OC)c(OC)c(OC)c2)ncc1Br,1.29% (active),55.3%,75.8%,33%,50.5%,67.1%,37%,-18.3% (active),59.5%,68.6%
CCCCCCC12CCC(=O)N1CCc1cncn12 (stereo not given),108%,99.9%,102%,109%,92.5%,109%,109%,99.2%,95.4%,104%
CCOC(=O)c1nn(-c2ccc(S(N)(=O)=O)cc2)c2nc(C)cc(=O)n12,109%,104%,96.7%,86.1%,94.7%,108%,90.8%,88.3%,105%,119%
COc1cc2c(c(OC)c1OC)CCC(c1cccc(C(=O)Nc3ccc(C#N)cc3)c1)O2 (stereo not given),50.7%,60.1%,46.6%,25%,57.6%,39.8%,43.4%,50.8%,10.5%,-14.4% (active)
CC(C)=CCCC(C)c1ccc(C)c2c1OCN(CCCCCO)C2 (stereo not given),92.7%,102%,78.6%,57%,73.7%,94.1%,78.1%,75.3%,96%,66.5%
c1cnc2c(-c3nc4ccc5[nH]ncc5c4c4c3CCCC4)c[nH]c2c1,58.5%,49.5%,27.4%,43.7%,50.1%,27.1%,57%,64.2%,11.4%,5.62% (active)
C=C1C(=O)O[C@H]2[C@H]1CC/C(Cn1cc(-c3ccccc3)nn1)=C\CC[C@@]1(C)O[C@@H]21,6.62% (active),72.1%,6.55% (active),-75.1% (active),-72.1% (active),-40.7% (active),-62.8% (active),46.6%,-20.7% (active),-13.8% (active)
O=C(/C=C(/C=C/c1ccc2[nH]ccc2c1)OB(F)F)/C=C/c1ccc2[nH]ccc2c1,25.8%,4.65% (active),10%,2.63% (active),5.77% (active),-22.4% (active),-14.5% (active),32.5%,-19.9% (active),-4.43% (active)
O=[N+]([O-])c1ccc(O)cc1Br,97.8%,98%,98%,83.8%,99.9%,99.2%,94.5%,81.6%,95.2%,104%
COc1ccc(Nc2ncc(Br)c(NCCCNC(=O)c3cccs3)n2)cc1,46.8%,55.6%,21.5%,-0.36% (active),24.3%,21.3%,16.2%,51.7%,16.3%,19.5%
O=C(NCc1ccc(Cl)cc1Cl)C1CCC(=O)N1c1cccs1 (stereo not given),91.2%,91.3%,97.9%,83.1%,98.8%,95%,81.6%,85.2%,110%,98.1%
